# Data published in PubChem BioAssay (NCI).
# Compounds without any hit were thinned out: in the full panel of roughly 83,000, 20% have a hit.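 Single-concentration screen, 48 h exposure, 96-well plates. Endpoint: percent growth. Below 10 = active.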 Unmarked numbers belong to inactive results. The source made the active and inactive calls.
# Tested on: NCI-H23 lung
# Assay: NCI-60 one-dose screen, 48 h (100 = growth as untreated, 0 = no growth, -100 = all killed)
# Conditions: 10 µM
row,SMILES,growth
1,CNC(=O)c1cccc(N2CCc3c2ccc(NC(=O)Nc2ccc(N4CCN(C)CC4)c(C(F)(F)F)c2)c3F)c1,-85.6% (active)
2,CC(=O)Nc1ccc(-n2cnc3cc(-c4ccc(O)cc4)ccc32)cc1C,47.6%
3,CN(C)c1nc(NCCNS(=O)(=O)c2ccc(C(=O)/C=C/c3ccccc3)cc2)nc(Nc2ccc(F)cc2)n1,28.8%
4,O=C1CCC(N2Cc3c(C#CCCCNC(=O)c4ccc(NC(=O)[C@@H]5NC6(CCCCC6)[C@@]6(C(=O)Nc7cc(Cl)ccc76)[C@H]5c5cccc(Cl)c5F)cc4)cccc3C2=O)C(=O)N1 (stereo partly specified),74.4%
5,COc1cc(C2CC(c3ccccc3)=Nc3c(N)nc(N)nc3N2)ccc1Oc1nc(Nc2ccc(F)cc2)nc(N(C)C)n1 (stereo unspecified),43.9%
6,CCOC(=O)C1=C(N)N(c2ccc(Cl)cc2)C2=C(C(=O)CC(C)(C)C2)C1c1ccc(N2CCOCC2)cc1 (stereo unspecified),105%
7,O=C(c1ccc(Cl)cc1)C1[C@H](c2ccccc2Br)[C@@H](c2ccccc2)NC12C(=O)Nc1ccc(Cl)cc12 (stereo partly specified),-22.3% (active)
8,Nc1nc(Nc2ccc(Cl)cc2)nn1Cc1cccc(Br)c1,31.7%
9,O=S(=O)(Nc1ncccn1)c1ccc(-n2c(-c3ccccc3)nc(-c3ccccc3)c2-c2ccccc2)cc1,95.4%
10,CN1CCc2c(sc3ncnc(N/N=C/c4cn(-c5ccccc5)nc4-c4ccc(Cl)cc4)c23)C1,-20.6% (active)
11,Nc1nnc(-c2c[nH]c3ncccc23)c(-c2c[nH]c3ccc(Br)cc23)n1,57.1%
